FLuc modulator – firefly luciferase modulation, counter-screen for miR-21 project; 360,000 tested, 6.9% active; purified FLuc, Km substrates, luminescence inhibition; Potency, µM (titrated, usually from 57.5 µM), for the others: at the highest dose activity change, negative = inhibition, actives largely listed as inhibitors; P08659;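 also: plate controls were vehicle for no effect and reference inhibitor for full effect; nearly all actives have a fitted effect of over 55% in size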
Target sequence (P08659 whole entry, looked up): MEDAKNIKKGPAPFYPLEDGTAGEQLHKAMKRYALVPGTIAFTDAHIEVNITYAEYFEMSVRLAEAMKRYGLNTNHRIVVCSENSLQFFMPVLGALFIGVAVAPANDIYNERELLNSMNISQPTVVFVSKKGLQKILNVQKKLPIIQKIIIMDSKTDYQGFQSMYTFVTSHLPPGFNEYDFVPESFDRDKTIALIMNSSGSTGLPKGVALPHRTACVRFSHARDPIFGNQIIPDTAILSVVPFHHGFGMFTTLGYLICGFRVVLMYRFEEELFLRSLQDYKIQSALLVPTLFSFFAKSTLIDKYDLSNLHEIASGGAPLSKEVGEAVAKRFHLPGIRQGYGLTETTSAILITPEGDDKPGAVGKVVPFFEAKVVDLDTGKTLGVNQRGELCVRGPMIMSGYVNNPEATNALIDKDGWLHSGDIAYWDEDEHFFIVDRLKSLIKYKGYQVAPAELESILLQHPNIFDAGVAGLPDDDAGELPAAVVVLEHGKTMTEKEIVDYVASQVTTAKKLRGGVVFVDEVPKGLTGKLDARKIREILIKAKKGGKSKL
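Purified P. pyralis luciferase, 10 nM final, with Km-level 10 uM D-luciferin and 10 uM ATP in 50 mM Tris acetate pH 7.5, 10 mM Mg acetate, 0.01% Tween-20, 0.05% BSA; 6-point qHTS titration about 60 µM downward; luminescence read.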
NPC1 promoter act – activators of NPC1 promoter | Potency, µM (highest dose often 9.22 µM), for inactives: top-dose activation, usual class: activators | AID 485313 | 320,000 tested, 2.4% active | Huh7 NPC1 promoter luciferase reporter, 24 h; also: % of control where 0% means no effect; nearly all actives have a fitted effect of over 60% in size
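Stable NPC1-promoter luciferase Huh7 line; cpd (DMSO) 24 h, 37 °C, 5% CO2; Amplite luciferase reagent 10 min RT; luminescence readout. qHTS format.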
p53 reactivation – mutant p53 re-activation in reporter cells; H1299 p53-A138V BP100-luciferase reporter, luminescence, 24 h; AID 504706; Potency, µM (titrated, usually from 92.2 µM), inactives show at the highest dose activity change, positive = activation, actives largely listed as activators; 320,000 tested, 0.063% active; also: % of control where 0% means no effect; nearly all actives have a fitted effect of over 45% in size
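p53-null H1299 cells stably carrying temperature-sensitive p53-A138V and a BP100-luciferase reporter were pinned with compounds (4-point, 1:5 series) and held 24 hrs at 37 deg C. Luminescence was read 10 min after detection reagent.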
SMN2 splice enh – enhancers of SMN2 splice variant expression | HEK293 SMN2-luciferase splicing reporter, luminescence, 30-36 h | Potency, µM (doses to about 46.1 µM), without a hit: at the top dose activity change, positive = activation, most hits filed as activators | 210,000 tested, 2.8% active; also: % of control where 0% means no effect; nearly all actives have a fitted effect of over 55% in size
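HEK293 cells carry an SMN2 minigene-luciferase reporter in which exon 7 inclusion puts luciferase in frame. Cells were seeded at 2000 cells/well, attached for 10-12 hours, then exposed to compounds for 30-36 hours at 37C before ONE-Glo luminescence.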
Rab9 prom act – activators of Rab9 promoter | Huh7 Rab9 promoter-luciferase reporter, luminescence, 24 h | Potency, µM (titrated, usually from 9.22 µM), for the others: top-dose activation, negative = inhibition, most hits filed as activators | 320,000 tested, 2.8% active; also: % of control where 0% means no effect; nearly all actives have a fitted effect of over 60% in size
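Measured in stably transfected Huh7 cells bearing a Rab9 promoter–luciferase construct: 24 h compound treatment at 37 °C, followed by luminescence detection.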
ELG1 genotoxic – induces genotoxicity in HEK293T cells with luciferase-tagged ELG1; HEK293T ELG1-luciferase reporter, luminescence, 16 h; Potency, µM (doses to about 46 µM), inactives show top-dose activity change, positive = activation, usual class: activators; 330,000 tested, 1.3% active; AID 504466; also: % of control where 0% means no effect; nearly all actives have a fitted effect of over 60% in size
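16 hr compound incubation (37 °C, 5% CO2) of HEK293T cells carrying luciferase-tagged ELG1; luciferase then measured by ONE-Glo luminescence after 30 min at RT.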
Numbers without * were called inactive; ? = inconclusive; / = no result given; [ ] = another dose, or the depositor's remark. The list is not random: actives were taken first. Their share in the collection is about 7.4%. Calls follow the shape of the dose curve; as a rule, active = well fitted curve in the direction sought with a large enough effect; inconclusive = small, poorly fitted or top-dose-only effect, or another doubt; inactive = no such curve, though single readings can be large; an effect the other way counts as inactive or inconclusive. Potency is read from the fitted curve at half-maximal effect.

SMILES	FLuc modulator	NPC1 promoter act	p53 reactivation	SMN2 splice enh	Rab9 prom act	ELG1 genotoxic
Clc1cc(Cl)c(OCc2nc(-c3ccccn3)no2)cc1Cl	1.35µM*	1.12µM*	?	11.2µM*	0.708µM*	?
COc1ccc(-c2cc(C(=O)N3CCCCC3)no2)cc1OC	?	?	?	14.3%	?	?
C=CCSc1n[nH]c(-c2ccc(OCCC)cc2)n1	10.7µM*	2.51µM*	?	11.2µM*	2µM*	4.61µM*
COc1ccc(C(CNC(=O)c2cccc3cccnc23)N(C)C)cc1 (centres undefined)	1.0%	-2.7%	6.5%	/	-9.8%	1.6%
C/C(=N\NC(=O)c1nn(C)cc1Br)c1cccc(NC(=O)C(C)(C)C)c1	?	-4.1%	9.0%	-6.8%	-8.4%	4.0%
CN1CCC2(CC1)CCN(C(=O)c1cc(C(F)(F)F)cc(C(F)(F)F)c1)CC2	/	/	/	1.3%	/	/
Cc1cc(OCC(=O)OCC(=O)c2ccc[nH]2)ccc1Cl	?	3.5%	8.0%	/	-0.7%	-0.8%
COc1cccc(/C=N/NC(=O)CNC(=O)c2cccs2)c1O	21.3µM*	1.2%	15.8%	/	-8.2%	16.3%
COc1ccc2oc(C(=O)Nc3nnc(C)s3)c(C)c2c1	0.601µM*	?	?	/	0.708µM*	3.26µM*
CCCn1cc(NC(=O)c2cc(-c3ccccc3)on2)cn1	13.5µM*	18.3%	17.4%	22.6%	?	23.1µM*
COc1ccc(C2=NN(C(=O)c3ccncc3)C(c3ccccc3O)C2)cc1 (centres undefined)	-3.9%	-10.4%	-4.0%	/	3.3%	-40.5%
CCn1c(CSc2nc3ccccc3s2)nc2ccccc21	23.9µM*	1.2%	5.5%	-34.4%	1.3%	3.2%
CCC(=O)Nc1cnc(NC(=O)c2cccc(F)c2)cc1C	9.53µM*	1.58µM*	?	11.2µM*	0.708µM*	?
COc1ccc(C(=O)Nc2nnc(SCC(=O)NCC3CCCO3)s2)cc1OC (centres undefined)	12µM*	21.0%	3.9%	/	14.9%	23.7%
C/C(=N/Oc1nc(C)cc(C)n1)c1ccc(Br)cc1	-12.7%	3.0%	-2.3%	-28.5%	9.8%	5.6%
C[C@]12CCC(=O)C=C1CCC1C2C(O)C[C@]2(C)C1CC[C@]2(O)C(=O)COC(=O)CCC(=O)O (some centres undefined)	/	/	/	5.9%	/	/
COc1cccc(CNC(=O)CCCN2C(=O)CCn3nc(-c4cccn4C)cc32)c1	-3.2%	/	/	/	/	/
CC(/C=C/c1ccc(OCc2ccccc2)cc1)=N\O	2.39µM*	2.82µM*	?	11.2µM*	2.82µM*	14.6µM*
CC(C)(C)NC(=O)Nc1cccc(Cl)c1Cl	-0.9%	3.9%	-2.6%	/	1.4%	-4.4%
OC1CCCN(C(=S)Nc2ccc(SC(F)F)cc2)C1 (centres undefined)	10.7µM*	14.1%	?	?	14.1%	9.5%
CN(CC(=O)Nc1ccc(Cl)c(Cl)c1)CC(=O)Nc1ccc2c(c1)OCO2	-10.8%	0.1%	-7.1%	/	1.9%	1.6%
COc1ccc(C(=O)Nc2ccccc2C(=O)O)cc1Cl	5.36µM*	?	?	-2.1%[1.84 µM]	3.55µM*	?
Cc1cc(C(=O)Nc2ccncc2)c2ccccc2n1	-0.7%	-1.8%	-6.9%	/	1.0%	-11.0%
COc1ccccc1CNC(=O)c1oc2ccc(S(=O)(=O)N3CCCCC3)cc2c1C	-0.8%	/	/	/	/	/
COc1cccc(-c2cn3c(n2)sc2cc(C(=O)NCc4cccs4)ccc23)c1	0.2%	/	/	/	/	/
SMILES	FLuc modulator	NPC1 promoter act	p53 reactivation	SMN2 splice enh	Rab9 prom act	ELG1 genotoxic
C/C(=N/NC(=O)CCc1ccccc1)c1ccc2c(c1)OCO2	-10.7%	-4.2%	9.8%	/	9.5%	-0.6%
Cn1c(CN2CCCC2)nc2cc(NC(=O)c3ccco3)ccc21	?	23.9%	7.7%	?	?	14.6µM*
Cc1ccc(NC(=O)Cn2c(=O)n(Cc3nc(C)no3)c(=O)c3cc4c(cc32)OCO4)c(Cl)c1	-5.3%	/	/	/	/	/
COc1ccc(NC(=O)CN(Cc2ccccc2)S(=O)(=O)c2ccc3nc(C)sc3c2)cc1	-11.8%	/	/	/	/	/
CC(C)n1nnnc1SCC(=O)N1N=C(c2cccs2)CC1c1cccs1 (centres undefined)	23.9µM*	28.9%	?	/	?	15.8%
O=C(NCc1ccccc1Cl)c1ccc2c(c1)N(Cc1ccccc1)CCS2	6.8%	/	/	17.6%	/	/
Cc1ccc2oc(C(=O)Nc3nnc(C)s3)c(C)c2c1	1.69µM*	3.16µM*	28.0%	15.8µM*	1.41µM*	5.8µM*
COc1cc(/C=C2\N=C(c3ccccc3)OC2=O)ccc1OC(C)=O	15.1µM*	23.4%	-8.6%	/	2.1%	-0.4%
O=C(/C=C/c1ccccc1)c1ccc(NC2=NCCCS2)cc1	4.26µM*	?	?	20.1%	?	?
CC(C)Cc1cc(C(=O)Nc2cccnc2)no1	5.36µM*	0.4%	?	-4.1%	?	10.3µM*
COc1ccc(/C=C/C(=O)c2ccc3c(c2)OCO3)cc1OC	15.1µM*	9.8%	?	/	-0.7%	?
Cn1c(=O)c(CCc2ccccc2)nc2cnc(Oc3ccccc3)nc21	/	/	/	-17.1%	/	/
COc1ccc(CN(C(C)=O)c2ccccc2C(=O)O)cc1	-0.4%	-1.1%	-1.8%	/	-3.1%	1.2%
COc1ccc(Nc2nccc3c2nnn3C)cc1	10.7µM*	1.26µM*	10.3%	?	2.24µM*	5.8µM*
COC(=O)c1ccc(C2NC(=O)c3c(sc(C)c3C)N2)cc1 (centres undefined)	?	-2.9%	1.1%	/	3.3%	2.2%

Screening results as filed in PubChem BioAssay.
